According to the supplement of paper PMC6992640:
Counter-ions that a name gives are not always drawn. ± gives the standard deviation of the averaged measurements.

Tests used:
Experiment in all cases: cell viability (% of vehicle); higher = less cytotoxic
Conditions in all cases: 10 µM; 72 h
HCI01 = test system: HCI01 (cells of a triple-negative basal-like breast cancer xenograft)
HCI03 = test system: HCI03 (cells of an ER-positive luminal breast cancer xenograft)
HCI09 = test system: HCI09 (cells of a triple-negative luminal androgen receptor type breast cancer xenograft)
HCI11 = test system: HCI11 (cells of an ER-positive luminal breast cancer xenograft)
HCI16 = test system: HCI16 (cells of a triple-negative basal-like breast cancer xenograft)
UCD52 = test system: UCD52 (cells of a triple-negative basal-like breast cancer xenograft)
WHIM2 = test system: WHIM2 (cells of a triple-negative basal-like breast cancer xenograft)
WHIM30 = test system: WHIM30 (cells of a triple-negative basal-like breast cancer xenograft)
HCI13 = test system: HCI13 (cells of an ER-positive luminal breast cancer xenograft)
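Further: PDX cells carrying CMV promoter-driven luciferase, viability read as total photon flux per second by IVIS imaging following D-luciferin, vehicle control 0.1% DMSO.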

| Structure (SMILES) | cell viability (HCI01) | cell viability (HCI03) | cell viability (HCI09) | cell viability (HCI11) | cell viability (HCI16) | cell viability (UCD52) | cell viability (WHIM2) | cell viability (WHIM30) | cell viability (HCI13) |
| --- | --- | --- | --- | --- | --- | --- | --- | --- | --- |
| O=C(CCCN1CCN(c2ccccn2)CC1)c1ccc(F)cc1 [Azaperone] | 119 ± 25 | 114 | 96.7 ± 2.1 | 121 | 151 | 66.9 ± 13 | 98.3 ± 4.7 | 85.8 ± 2.8 | – |
| CCCCCC(O)C=CC1C(O)CC(=O)C1CCCCCCC(=O)O (stereo not drawn) [Alprostadil] | 86.5 ± 76 | 124 | 145 ± 75 | 104 | 175 | 124 ± 2.3 | 147 ± 12 | 141 ± 4.9 | – |
| CO[C@H]1C(=O)[C@]2(C)[C@@H](OC)C[C@H]3OC[C@@]3(OC(C)=O)[C@H]2[C@H](OC(=O)c2ccccc2)[C@]2(O)C[C@H](OC(=O)[C@H](O)[C@@H](NC(=O)OC(C)(C)C)c3ccccc3)C(C)=C1C2(C)C [Cabazitaxel] | 78.1 ± 51 | 113 | 66.2 ± 5.4 | 89.2 | – | 70.3 ± 4.9 | 72 ± 11 | 107 ± 4.8 | 106 ± 5.1 |
| CCCc1nc2c(C)cc(-c3nc4ccccc4n3C)cc2n1Cc1ccc(-c2ccccc2C(=O)O)cc1 [Telmisattan] | 107 ± 23 | 111 | 113 ± 59 | 101 | 116 | 122.3 ± 0.62 | 85 ± 18 | 146 ± 1.6 | – |
| Cc1onc(-c2ccccc2)c1C(=O)NC1C(=O)N2C1SC(C)(C)C2C(=O)[O-].O.[Na+] (stereo not drawn) [Oxacillin sodium monohydrate] | 114 ± 12 | 150 | 116 ± 24 | 110 | 127 | 105 ± 5 | 91 ± 13 | 168 ± 8.6 | – |
| CO[C@@]1(NC(=O)[C@H](C(=O)[O-])c2ccc(O)cc2)C(=O)N2C(C(=O)[O-])=C(CSc3nnnn3C)CO[C@@H]21.[Na+].[Na+] [Moxalactam (sodium salt)] | 116 ± 30 | 120 | 108 ± 3.6 | 66.4 | 148 | 144 ± 7 | 92.8 ± 6.9 | 126 ± 2.9 | – |
| C#CC1(O)CCC2C3CCc4cc(OC)ccc4C3CCC21C (stereo not drawn) [Mestranol] | 131 ± 12 | 136 | 94.681 ± 0.043 | 106 | 104 | 71.2 ± 21 | 159 ± 12 | 121.2 ± 0.15 | – |
| Cl.O=C1NCC2(CCN(CCc3ccccc3)CC2)O1 [Fenspiride HCl] | 118 ± 42 | 126 | 101 ± 14 | 98.4 | 104 | 99.1 ± 6.4 | 98.1 ± 4.1 | 93.8 ± 14 | – |
| CC12CCC3c4ccc(O)cc4CCC3C1CCC2O (stereo not drawn) [Estradiol] | 99.8 ± 4.7 | 111 | 91.4 ± 4.4 | 93 | 91.4 | 85.9 ± 4.8 | 108 ± 28 | 74.2 ± 6.9 | – |
| CCC(=O)OCC(=O)C1(OC(=O)CC)C(C)CC2C3CCC4=CC(=O)C=CC4(C)C3(Cl)C(O)CC21C (stereo not drawn) [Beclomethasone dipropionate] | 131 ± 100 | 182 | 144 ± 8.8 | 123 | 175 | 133 ± 3.9 | 128 ± 3.2 | 123 ± 10 | – |
| CCCC1O[C@@H]2C[C@H]3[C@@H]4CCC5=CC(=O)C=C[C@]5(C)[C@H]4[C@@H](O)C[C@]3(C)[C@]2(C(=O)CO)O1 (stereo partly drawn) [Budesonide] | 113 ± 30 | 102 | 164 ± 40 | 140 | 173 | 141 ± 9.5 | 74.4 ± 20 | – | – |
| O[C@@H]1CO[C@H]2[C@@H]1OC[C@@H]2O [Isosorbide] | 115 ± 23 | 147 | 103 ± 2.9 | 102 | 116 | 99.9 ± 3.7 | 107.6 ± 0.11 | 112 ± 15 | – |
| CCC1C(=O)N(C)c2cnc(Nc3ccc(C(=O)NC4CCC(N5CCN(CC6CC6)CC5)CC4)cc3OC)nc2N1C(C)C (stereo not drawn) [BI6727 (Volasertib)] | 82.6 ± 50 | 85.1 | 26.4 ± 0.95 | 115 | – | 116 ± 4.4 | 43.5 ± 8.7 | 176.9 ± 1.6 | 84.6 ± 29 |
| O=NN(CCCl)C(=O)NCCCl [Carmustine] | 106 ± 24 | 166 | 99.9 ± 62 | 83.9 | – | 116 ± 5.4 | 96.23 ± 0.26 | 123 ± 8.1 | 134 ± 22 |
| CC(C)n1c(C=CC(O)CC(O)CC(=O)[O-])c(-c2ccc(F)cc2)c2ccccc21.[Na+] (stereo not drawn) [Fluvastatin Sodium] | 91.3 ± 15 | 135 | 61.2 ± 11 | – | 135 | 54.9 ± 4.7 | 59.6 ± 0.62 | 113 ± 11 | – |
| CC12C=CC(=O)C=C1CCC1C3CC(O)C(O)(C(=O)CO)C3(C)CC(O)C12F (stereo not drawn) [Triamcinolone] | 117 ± 18 | 176 | 112.2 ± 0.86 | 130 | – | 121 ± 8.9 | 121 ± 18 | 185 ± 5.1 | – |
| CC(=O)OCC(=O)C1(O)CCC2C3CCC4=CC(=O)C=CC4(C)C3C(O)CC21C (stereo not drawn) [Prednisolone Acetate] | 119 ± 47 | 185 | 134 ± 37 | 123 | – | 152.4 ± 0.65 | 97.2 ± 1.2 | 182 ± 22 | – |
| CC(=O)OC1(C(C)=O)CCC2C3C=C(C)C4=CC(=O)CCC4(C)C3CCC21C (stereo not drawn) [Megestrol Acetate] | 112 ± 6.4 | 121 | 106 ± 10 | 91.8 | 102 | 103 ± 16 | 93.7 ± 14 | 127.9 ± 0.7 | – |
| CC1(C)O[C@@H]2C[C@H]3[C@@H]4CCC5=CC(=O)C=C[C@]5(C)[C@@]4(F)[C@@H](O)C[C@]3(C)[C@]2(C(=O)CO)O1 [Triamcinolone Acetonide] | 147.2 ± 1.3 | 171 | 183 ± 20 | 111 | – | 198 ± 18 | 89.1 ± 12 | – | – |
| CC1CC2C3CCC4=CC(=O)C=CC4(C)C3(F)C(O)CC2(C)C1(O)C(=O)CO (stereo not drawn) [Betamethasone] | 130 ± 41 | 177 | 145 ± 32 | 175 | – | 183 ± 2.4 | 130 ± 27 | 184 ± 37 | – |

| Structure (SMILES) | cell viability (HCI01) | cell viability (HCI03) | cell viability (HCI09) | cell viability (HCI11) | cell viability (HCI16) | cell viability (UCD52) | cell viability (WHIM2) | cell viability (WHIM30) | cell viability (HCI13) |
| --- | --- | --- | --- | --- | --- | --- | --- | --- | --- |
| CC1CC2C3CC(F)C4=CC(=O)C=CC4(C)C3(F)C(O)CC2(C)C1(O)C(=O)CO (stereo not drawn) [Flumethasone] | 144 ± 49 | 180 | 140 ± 56 | 145 | – | 166 ± 22 | 93.2 ± 12 | 163 ± 5.2 | – |
| CC12C=CC(=O)C=C1CCC1C2C(O)CC2(C)C1CCC2(O)C(=O)CO (stereo not drawn) [Prednisolone] | 135 ± 39 | 175 | 166 ± 82 | 132 | – | 173 ± 4.8 | 114 ± 2.7 | – | – |
| CCOC(=O)OC1(C(=O)OCCl)CCC2C3CCC4=CC(=O)C=CC4(C)C3C(O)CC21C (stereo not drawn) [Loteprednol etabonate] | 90.8 ± 59 | 196 | 150 ± 70 | 123 | – | 158 ± 33 | 105 ± 11 | 198 ± 12 | – |
| CC(=O)OCC(=O)[C@@]12N=C(C)O[C@@H]1C[C@H]1[C@@H]3CCC4=CC(=O)C=C[C@]4(C)[C@H]3[C@@H](O)C[C@@]12C [Deflazacort] | 107 ± 38 | 141 | 137 ± 32 | 133 | – | – | 119 ± 14 | 145 ± 3.2 | – |
| CC(C)[N+]1(C)C2CCC1CC(OC(=O)C(CO)c1ccccc1)C2.[Br-] (stereo not drawn) [Ipratropium Bromide] | 138 ± 45 | 151 | 158 ± 79 | 108 | – | 148 ± 5.2 | 103 ± 15 | 180 ± 23 | – |
| CCCCC(=O)OC1(C(=O)CO)C(C)CC2C3CCC4=CC(=O)C=CC4(C)C3(F)C(O)CC21C (stereo not drawn) [Betamethasone Valerate] | 120 ± 12 | 169 | 148 ± 34 | 124 | – | 161 ± 9.9 | 88.9 ± 29 | 194 ± 17 | – |
| C#CC1(O)CCC2C3CCc4cc(O)ccc4C3CCC21C (stereo not drawn) [Ethinyl Estradiol] | 107 ± 7.8 | 119 | 103 ± 15 | 102 | 93.3 | 84 ± 3.5 | 107 ± 25 | 109 ± 21 | – |
| CC1(C)O[C@@H]2C[C@H]3[C@@H]4CCC5=CC(=O)CC[C@]5(C)[C@@]4(F)[C@@H](O)C[C@]3(C)[C@]2(C(=O)CCl)O1 [Halcinonide] | 123 ± 21 | 144 | 146 ± 72 | 133 | – | 168 ± 24 | 105 ± 1.8 | 177 ± 4.2 | – |
| CCC(=O)OC1(C(=O)CCl)C(C)CC2C3CC(F)C4=CC(=O)C=CC4(C)C3(F)C(O)CC21C (stereo not drawn) [Halobetasol Propionate] | 159 ± 6.9 | 152 | 133 ± 96 | 133 | – | 191 ± 18 | 113 ± 9.6 | – | – |
| Nc1nc2[nH][nH]nc-2c(=O)n1 [Azaguanine-8] | 158 ± 48 | 146 | 137 ± 21 | – | – | 102 ± 55 | 96.01 ± 0.31 | 119 ± 14 | 150 ± 9.1 |
| O=c1c(O)c(-c2ccc(O)c(O)c2)oc2cc(O)cc(O)c12 [Quercetin] | 124 ± 46 | 123 | 141 ± 4.7 | 99.2 | 151 | 102 ± 1.3 | 107.1 ± 0.64 | 128 ± 17 | – |
| O=C(O)CC(O)CC(O)C=Cc1c(C2CC2)nc2ccccc2c1-c1ccc(F)cc1 (stereo not drawn) [Pitavastatin] | 119 ± 18 | 125 | 102 ± 19 | – | 171 | 74.9 ± 9.2 | 93.6 ± 47 | 92.2 ± 11 | – |
| Oc1ccc(OCc2ccccc2)cc1 [Monobenzone] | 187 ± 11 | 180 | – | 157 | 153 | 167 ± 14 | 145 ± 23 | – | 181 ± 4.9 |
| CC1(C)O[C@@H]2C[C@H]3[C@@H]4C[C@H](F)C5=CC(=O)C=C[C@]5(C)[C@@]4(F)[C@@H](O)C[C@]3(C)[C@]2(C(=O)CO)O1 [Fluocinolone Acetonide] | 84 ± 59 | 154 | 132 ± 27 | 120 | – | 131 ± 17 | 109 ± 34 | – | – |
| CC1CC2C3CCC4=CC(=O)C=CC4(C)C3(Cl)C(O)CC2(C)C1(OC(=O)c1ccco1)C(=O)CCl (stereo not drawn) [Mometasone furoate] | 94.8 ± 29 | 151 | 118 ± 30 | 115 | – | 139.5 ± 0.18 | 83.5 ± 7.3 | – | – |
| Cc1ccc(C)c(OCCCC(C)(C)C(=O)O)c1 [Gemfibrozil] | 99.9 ± 25 | 118 | 131 ± 54 | 112 | – | 124 ± 17 | 98.3 ± 12 | – | – |
| CCc1c2c(nc3ccc(OC(=O)N4CCC(N5CCCCC5)CC4)cc13)-c1cc3c(c(=O)n1C2)COC(=O)[C@]3(O)CC [Irinotecan HCl Trihydrate] | 70.8 ± 22 | 165 | 120 ± 25 | – | 105 | 104 ± 17 | 68 ± 3.8 | 107 ± 19 | 114 ± 15 |
| CC(C)c1c(C(=O)Nc2ccccc2)c(-c2ccccc2)c(-c2ccc(F)cc2)n1CCC(O)CC(O)CC(=O)[O-].CC(C)c1c(C(=O)Nc2ccccc2)c(-c2ccccc2)c(-c2ccc(F)cc2)n1CCC(O)CC(O)CC(=O)[O-].[Ca+2] (stereo not drawn) [Atorvastatin Calcium] | 89.2 ± 4.2 | 138 | 89.2 ± 26 | – | 140 | 47.7 ± 2.3 | 43.7 ± 10 | 158 ± 5.3 | 95.72 ± 0.31 |
| NCCC(O)(P(=O)(O)O)P(=O)(O)O [Pamidronate] | 167 ± 8.5 | 112 | 56 ± 19 | 144 | – | 137 ± 19 | – | 143.9 ± 0.96 | – |
